This is an account of results in PubChem BioAssay AID2100 (National Center for Advancing Translational Sciences (NCATS), 2009).

The campaign covered roughly 300,000 compounds. About 1,200 (0.4%) were called active. Another 3% or so got no clear call; they are omitted. Calls come from the whole dose curve; as a rule, active = well fitted inhibition curve with a large enough effect; inconclusive = small, poorly fitted or top-dose-only effect, or another doubt; inactive = no such curve, though single readings can be large or run the other way. Shown is part of a subset that was picked to be rich in actives. Entries that show only a call come without a potency.
Potency is the fitted concentration of half-maximal effect.

This test has as its target Lysosomal alpha-glucosidase (Homo sapiens) (UniProt P10253). Description: qHTS Assay for Inhibitors and Activators of Human alpha-Glucosidase Cleavage of Glycogen.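 Note: the screen sought inhibitors and activators.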 Particulars: recombinant GAA, glycogen substrate, Amplex Red glucose oxidase fluorescence; series mostly up to 76.3 µM. An outline of the steps:
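Recombinant enzyme (4 nM final) with compounds titrated up to 77 uM and bovine liver glycogen (30 ug) in citrate pH 5.0, 0.01% Tween-20, 37 C 40 min. Released glucose detected by Amplex Red/glucose oxidase (Ex 573/Em 610); AC50 from Hill fits.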
For `O=S(=O)(c1ccc(Br)cc1)c1nnn2c1nc(N1CCOCC1)c1sccc12`, the Potency result is “inactive”.

Turning to `CCCn1c2ccccc2c2cnn(CC(=O)NCC3CCN(Cc4ccc(C)cc4)CC3)c(=O)c21`, the Potency entry is “inactive”.

Take `CCOc1ccc(N2CC(C)Cn3c2nc2c3c(=O)n(Cc3c(F)cccc3Cl)c(=O)n2C)cc1` (centres undefined): the Potency entry was “inactive”.

With `Nc1ccc(-c2nnc(-c3ccccc3)o2)cc1`, the Potency entry is “inactive”.

For the molecule `O=[N+]([O-])c1ccc(N2CCN(c3ccc(O)cc3)CC2)c(Cl)c1`, the Potency is 10 µM (active).

Take `CC(=O)Oc1cccc(N2C(=O)C3CC=C(Cl)CC3C2=O)c1` (centres undefined): the Potency result was “inactive”.

For the molecule `Cc1cc(NC(=O)C2CCC(CNS(=O)(=O)c3ccc(Br)s3)CC2)ccc1Br` (centres undefined), the Potency entry is “inactive”.

Take `Cc1ccc(Nc2nnc(SCc3ccccc3)s2)cc1`: the Potency entry was “inactive”.

Turning to `CCN(C(=O)CSc1nnc(C)n2c1cc1occc12)c1ccccc1`, the Potency entry was “inactive”.

As to `O=C(CCc1ccccc1)NNC(=O)c1ccc(Br)cc1`, the Potency entry is “inactive”.

For the molecule `C=CC[n+]1c(-c2ccc(C)cc2)csc1NNC(=O)Nc1ccccc1`, the Potency is 25.1 µM (active).

For `CCOc1ccc(N(CC)S(=O)(=O)N2CCCC(C(=O)NCc3ccc(Cl)cc3)C2)cc1` (centres undefined), the Potency entry is “inactive”.

In the case of `COc1ccc(N2CCN(S(=O)(=O)c3ccc4c(c3)CC(=O)N4)CC2)cc1`, the Potency was 59.8 µM (active).

With `COC(=O)c1sccc1NC(=O)CCC1CCCC1`, the Potency result is “inactive”.

Consider `CC(CC(=O)N1CCN(c2ccccc2)CC1)c1ccccc1` (centres undefined), for which the Potency result is “inactive”.

In the case of `Cc1c(C)c2ccc(OCC(=O)N3CCC(C(=O)O)CC3)c(C)c2oc1=O`, the Potency result is “inactive”.

As for `COc1ccc(OC)c(Nc2nc(-c3ccc(O)c(O)c3)cs2)c1`, the Potency is 28.2 µM (active).

On to `OCCN(Cc1ccccc1)Cc1ccc(Cl)cc1`, for which the Potency result was “inactive”.

In the case of `CCCc1nc2ccccc2c(=O)n1/N=C/c1ccc(O)c(O)c1`, the Potency was 11.2 µM (active).

With `CCC(C)NC(=O)C1c2ccccc2Oc2ccccc21` (centres undefined), the Potency result was “inactive”.

`CC(C)C1N=C2c3ccccc3N=C(SCC(=O)c3ccc(O)c(O)c3)N2C1=O` (centres undefined): the Potency is 12.5 µM (active).

In the case of `CC1=Nc2cc(C(=O)N3CCC(C)CC3)ccc2Sc2ccc(Cl)cc21`, the Potency result is “inactive”.

In the case of `CCOC(=O)c1c(/N=C/c2cc(C)ccc2O)sc2c1CCC2`, the Potency was 10 µM (active).

For `CC(=O)Nc1ccc(S(=O)(=O)NNC(=O)CCc2ccccc2)cc1`, the Potency entry was “inactive”.

For the molecule `Oc1ccccc1-c1nc2ccc(Cl)cn2c1Nc1ccc2c(c1)OCCO2`, the Potency entry is “inactive”.

As for `COC(=O)c1cc(NC(=O)c2ccco2)ccc1N1CCOCC1`, the Potency result was “inactive”.

In the case of `Cc1csc(NC(=O)NC2(C(F)(F)F)Oc3ccccc3O2)n1`, the Potency is 8.84 µM (active).

Regarding `Cc1nc2nc(NCc3cccc(Br)c3)[nH]n2c(=O)c1Cc1ccccc1`, the Potency entry is “inactive”.

Take `CC(=O)c1ccc(NC(=O)Nc2ccc([N+](=O)[O-])cc2C)cc1`: the Potency result is “inactive”.

Take `CC(NC(=O)CCc1cn(Cc2ccccc2Cl)c2ccccc12)c1ccccc1` (centres undefined): the Potency entry is “inactive”.

As for `CC(Nc1ccc(-c2nc(-c3ccco3)no2)cc1[N+](=O)[O-])c1ccccc1` (centres undefined), the Potency entry is “inactive”.

Regarding `COc1ccccc1C(=O)NCCn1cc(SCc2ccccc2Cl)c2ccccc21`, the Potency result is “inactive”.

As to `NS(=O)(=O)c1ccc(Nc2nc(-c3ccccc3)cs2)cc1`, the Potency entry is “inactive”.

Regarding `O=C(Nc1ccc2nc(SCCOc3ccccc3)sc2c1)c1ccco1`, the Potency result is “inactive”.

For `COC(=O)c1sccc1NC(=S)Nc1ccc(C)cc1`, the Potency result is “inactive”.

`COc1ccc(C)cc1Nc1nc(-c2c(C)[nH]c3ccccc23)cs1`: the Potency result was “inactive”.

As for `CC1CCN(c2nc3ccc(C(=O)N4CCN(c5ccccc5)CC4)cc3s2)CC1`, the Potency result was “inactive”.

`Cc1cc(Nc2ccccc2)n(CCC#N)n1`: the Potency was 19.8 µM (active).

Regarding `CC(C)S(=O)(=O)c1oc(-c2ccc(F)cc2)nc1S(=O)(=O)c1ccc(F)cc1`, the Potency entry is “inactive”.

For the molecule `COc1ccccc1C(=O)Nc1c(C(=O)N(C)Cc2ccccc2)sc2nc(C)c(Cl)c(C)c12`, the Potency result was “inactive”.

With `Cc1ccsc1CN(C(=O)c1oc2ccc(Br)cc2c1C)C1CCS(=O)(=O)C1` (centres undefined), the Potency entry is “inactive”.

Turning to `CCN(CC)S(=O)(=O)c1cc([N+](=O)[O-])ccc1N=Nc1c(O)n(C)c2ccccc12`, the Potency result is “inactive”.

For `CCOC(=O)c1oc2ccc(S(=O)(=O)n3nc(-c4ccccc4OC)cc3N)cc2c1C`, the Potency entry was “inactive”.

As to `O=C(c1ccc(C(F)(F)F)cc1)N1CCC(c2nc(-c3ccc(S(=O)(=O)N4CCCC4)cc3)no2)CC1`, the Potency result was “inactive”.

On to `COc1ccccc1CNC(=O)CCn1c(=O)c2ccccc2n(CC(=O)Nc2cccc(Cl)c2)c1=O`, for which the Potency result is “inactive”.

For the molecule `Cc1ccc(Nc2ccccc2N)cc1`, the Potency is 50.1 µM (active).

For `Cc1ccc(-c2cc(N)n(Cc3cccc(Cl)c3)n2)cc1`, the Potency result was “inactive”.

As for `CNC(=S)Nc1ccc([N+](=O)[O-])cc1`, the Potency result is “inactive”.

Take `CCC(C)NC(=O)CSC1=Nc2ccccc2C2=NC(CCC(=O)NCc3ccco3)C(=O)N12` (centres undefined): the Potency entry is “inactive”.

In the case of `Cc1nnc(NCc2ccccc2)c2c1nnn2Cc1ccc(F)cc1`, the Potency result was “inactive”.

`Cc1cc(C)n2nc(C(=O)Oc3ccc4c(c3)OCO4)nc2n1`: the Potency is 12.5 µM (active).

On to `CC(=O)c1c(C)n(S(=O)(=O)c2ccc(Cl)cc2)c2ccc(NS(=O)(=O)c3ccc(Cl)cc3)cc12`, for which the Potency result is “inactive”.

In the case of `Nc1ccc(Nc2ccccc2)cc1`, the Potency entry is “inactive”.

Regarding `Cc1c(C)c(C)c2[nH]c(=S)[nH]c2c1C`, the Potency entry is “inactive”.

Regarding `CCCC(=O)Nc1c(O)c2ccccc2[nH]c1=O`, the Potency result is “inactive”.

With `COc1ccc(CNC(=O)COCc2cc(-c3cccs3)on2)cc1OC`, the Potency result was “inactive”.

As for `COc1ccc(NC(=O)c2sc(N)nc2-c2ccccc2)cc1`, the Potency entry was “inactive”.

For `COc1ccc(Cn2c(=O)n(-c3ccccc3C)c(=O)c3c4c(sc32)CN(C(C)=O)CC4)cc1`, the Potency result is “inactive”.

As for `Cc1ccc(Cl)cc1NC(=O)/C(C#N)=C\c1cn(Cc2ccc(F)cc2)c2ccccc12`, the Potency entry is “inactive”.

Regarding `COC(=O)c1cccc(Cn2nnc3sc4c(c3c2=O)CCC(C(C)(C)C)C4)c1` (centres undefined), the Potency result is “inactive”.

For the molecule `C=CCNC(=S)NNc1ncnc2sc3c(c12)CC(C)(C)OC3`, the Potency was 11.2 µM (active).

Regarding `CCN(CC)c1ccc([N+](=O)[O-])cc1C(=O)O`, the Potency result is “inactive”.

On to `O=C(Nc1nc2c(s1)CCCC2)c1ccccc1F`, for which the Potency result was “inactive”.

Take `CCC(=O)N1CCc2cc(S(=O)(=O)NC(CC(C)C)C(=O)NCCc3cccc(C)c3)ccc21` (centres undefined): the Potency entry was “inactive”.

In the case of `COc1cccc(NC(=O)CN2C(=O)c3ccccc3Sc3ncccc32)c1`, the Potency entry is “inactive”.

`O=C(Cc1c(Cl)cccc1Cl)NC1CC1`: the Potency result was “inactive”.

For the molecule `Cc1c(Cl)cccc1NC(=O)C1CCCN(C(=O)c2cnn(-c3ccccc3)c2-n2cccc2)C1` (centres undefined), the Potency result was “inactive”.

`COc1ccc(CNC(=O)c2ccc(NC(=O)N3CC4CCCN4c4ccccc43)cc2)cc1` (centres undefined): the Potency is 17.8 µM (active).

`CC(=O)C1(C)N(O)C(C)(C)C(c2cccs2)=[N+]1[O-]` (centres undefined): the Potency entry is “inactive”.

Turning to `Cc1cccc(C(=O)NCCc2nc3ccccc3n2Cc2ccccc2Cl)c1`, the Potency entry was “inactive”.

Consider `COc1cc(OC)nc(NC(=O)CCl)n1`, for which the Potency entry was “inactive”.

For the molecule `COc1ccc(-c2csc(Cc3nc(O)cs3)n2)cc1`, the Potency result is “inactive”.

With `Cc1ccc(Nc2c(-c3ccc(C)s3)nc3ccccn23)cc1`, the Potency entry was “inactive”.

As to `Cc1ccc(CSc2nc3cccnc3n2Cc2ccc(C(=O)NC3CC3)cc2)cc1`, the Potency result is “inactive”.

Take `COc1cc(Cl)c(NC(=O)CC(C)S(=O)(=O)c2cc3c(cc2C)NC(=O)CO3)c(OC)c1` (centres undefined): the Potency entry was “inactive”.

Consider `O=C(CN1C(=O)COc2ccc(Cl)cc21)Nc1ccc(N2CCOCC2)cc1`, for which the Potency result is “inactive”.

Take `CCc1cccc(NC(=O)CN(C)S(=O)(=O)c2ccc3[nH]c4c(c3c2)CCCC4)c1`: the Potency result is “inactive”.

`CN(C(=O)CSc1nc2ccc(NC(=O)COc3ccccc3)cc2s1)c1ccccc1`: the Potency result was “inactive”.

Take `CCN(CC)S(=O)(=O)c1ccc(N2CCOCC2)c(C(=O)O)c1`: the Potency entry is “inactive”.

On to `C/C(=N\Nc1nc2ccccc2[nH]1)c1cccs1`, for which the Potency was 25.1 µM (active).

With `c1cnn(-c2cc(N3CCOCC3)ncn2)c1`, the Potency entry is “inactive”.

As to `CCC(C)(C)NC(=O)C1c2ccccc2Oc2ccccc21`, the Potency result was “inactive”.

In the case of `O=[N+]([O-])c1cc(-c2nc(-c3ccccc3)no2)ccc1NCc1ccco1`, the Potency result is “inactive”.

In the case of `CCOc1ccc(C2CC(=O)c3c([nH]c(C(=O)OCc4ccccc4)c3C)C2)cc1` (centres undefined), the Potency result was “inactive”.

Consider `O=S(=O)(NCCc1nnc2ccc(SCc3ccc(Cl)cc3Cl)nn12)c1ccccc1`, for which the Potency entry was “inactive”.

As to `CC(=O)Oc1cccc(N2C(=O)CC(Nc3ccc(N4CCOCC4)cc3)C2=O)c1` (centres undefined), the Potency is 35.5 µM (active).

For `O=C(CNC(=O)C1COc2ccccc2O1)N/N=C/c1cc(Br)c(O)c(Br)c1` (centres undefined), the Potency entry is “inactive”.

As to `COc1cccc(CC(=O)Nc2nc(-c3ccc(OC)c(OC)c3)cs2)c1`, the Potency entry was “inactive”.

For the molecule `CCCOc1ccc(N/C=C/C(=O)C(C)(C)C)cc1`, the Potency is 31.6 µM (active).

Turning to `CCn1cc(C(=O)NCCc2ccccc2)c(=O)c2cc(S(=O)(=O)N3CCCCCC3)ccc21`, the Potency entry was “inactive”.

In the case of `O=S(=O)(c1ccc(Cl)cc1)c1nnn2c1nc(NC1CCCC1)c1sccc12`, the Potency entry is “inactive”.

As for `Cn1c(=O)n(C)c2cc(CNc3ccc(N4CCOCC4)c(C(=O)O)c3)ccc21`, the Potency was 9.92 µM (active).

`O=C(O)c1[nH]c2ccccc2c1C(c1cccc(O)c1)c1c(C(=O)O)[nH]c2ccccc12`: the Potency result was “inactive”.

For `COc1cc2ccccc2cc1C(=O)Nc1ccc(N2CCOCC2)cc1`, the Potency entry is “inactive”.

In the case of `O=C(CSC1=Nc2ccccc2C2=NC(CC(=O)NCc3ccco3)C(=O)N12)NCc1ccco1` (centres undefined), the Potency entry was “inactive”.

Take `O=[N+]([O-])c1ccc(N/N=C/c2ccccc2)cc1`: the Potency entry was “inactive”.

Take `CCOc1ccc(-n2c(O)c(/C=N/Nc3nnc(C)c(=O)[nH]3)c3ccccc3c2=O)cc1`: the Potency is 39.8 µM (active).

`C/C(=N\O)C1(C)N(O)C(C)(C)C(c2ccc(Br)cc2)=[N+]1[O-]` (centres undefined): the Potency was 6.26 µM (active).

For the molecule `COc1cc(Nc2nc(-c3ccc(OC)c(OC)c3)nc3ccccc23)cc(OC)c1`, the Potency result is “inactive”.

For the molecule `CCc1ccc(C(=O)CC2(O)C(=O)N(CCc3ccccc3)c3ccc(Br)cc32)cc1` (centres undefined), the Potency entry is “inactive”.

Consider `CCOc1ccc2nc(N3CCCC(C(=O)Nc4cc(C)ccc4C)C3)sc2c1` (centres undefined), for which the Potency result is “inactive”.

As for `COc1cccc2c(N/N=C/c3ccco3)cc(C)nc12`, the Potency was 8.84 µM (active).

With `Cc1ccc(NNC(=O)c2cccs2)cc1Cl`, the Potency was 14.1 µM (active).

As for `CCc1ccc(NC(=O)N2CCN(c3ccccc3)CC2)cc1`, the Potency entry is “inactive”.
